Laboratory results: PubChem BioAssay (NCATS)
Several values for one entry are separate records, joined by “and”; a condition that tells them apart may be missing. Identical values can stand only once. Results filed as inconclusive are left out. Some structures have more than one record in an assay (separate samples or runs), and their calls can disagree. Activity calls are given as the source filed them. Calls come from the whole dose curve; as a rule, active = well fitted curve in the direction sought with a large enough effect; inconclusive = small, poorly fitted or top-dose-only effect, or another doubt; inactive = no such curve, though single readings can be large; an effect the other way counts as inactive or inconclusive.

Assays:
CRL-7250 = normal cell line; experiment: Cytotoxic Profiling of Annotated Libraries Using Quantitative High-Throughput Screening (AID 1296008); settings: Five cell lines viability, CellTiter-Glo ATP luminescence, 48-72 h; max response: active compounds read low; note: nearly all actives have a fitted effect of over 60% in size; note: potency is the fitted concentration of half-maximal effect
How it was run: (§1)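 Cytotoxicity was measured as CellTiter-Glo ATP luminescence, read after 10 min at room temperature. Compound treatment of the cells lasted 48 or 72 hr at 37 degrees Celsius in a qHTS format.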

HEK293 = experiment: as above; settings: Five cell lines viability, CellTiter-Glo ATP luminescence, 48-72 h; max response: active compounds read low
How it was run: as §1

HaCat [1] = experiment: as above; settings: Five cell lines viability, CellTiter-Glo ATP luminescence, 48-72 h; max response: active compounds read low
How it was run: as §1

KB-3-1 = experiment: as above; settings: Five cell lines viability, CellTiter-Glo ATP luminescence, 48-72 h; max response: active compounds read low
How it was run: as §1

NIH3T3 [2] = experiment: as above; settings: Five cell lines viability, CellTiter-Glo ATP luminescence, 48-72 h; max response: active compounds read low
How it was run: as §1

HACAT [3] = experiment: qHTS assay to identify novel small-molecules to repurpose for Merkel cell carcinoma treatment (AID 1296009); settings: MCC and control cell lines, CellTiter-Glo viability, 72 h; at 44.8 µM (top of the series) unless noted; note: nearly all actives have a fitted effect of over 60% in size; note: potency is the fitted concentration of half-maximal effect
How it was run: (§2)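 Cell viability measured by CellTiter-Glo following 72 hr compound treatment at 37 degree celsius, with NPC and MIPE libraries tested in 8- and 11-point concentration series.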

HEK293T = experiment: as above; settings: MCC and control cell lines, CellTiter-Glo viability, 72 h; at 44.8 µM (top of the series) unless noted
How it was run: as §2

MCC-13 = experiment: as above; settings: MCC and control cell lines, CellTiter-Glo viability, 72 h; series mostly up to 46 µM
How it was run: as §2

MCC-26 = experiment: as above; settings: MCC and control cell lines, CellTiter-Glo viability, 72 h; series mostly up to 46 µM
How it was run: as §2

MKL-1 = experiment: as above; settings: MCC and control cell lines, CellTiter-Glo viability, 72 h; series mostly up to 46 µM
How it was run: as §2

UISO = experiment: as above; settings: MCC and control cell lines, CellTiter-Glo viability, 72 h; series mostly up to 46 µM
How it was run: as §2

C33A = experiment: Primary qHTS to identify gynecologic anti-cancer compounds using libraries of approved drugs and bioactive compounds (AID 1345084); settings: Gynecologic cancer cell panel viability, ATPlite luminescence, 48 h; series mostly up to 57.5 µM; note: nearly all actives have a fitted effect of over 55% in size
How it was run: (§3)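 Luminescence from the ATPlite ATP-monitoring reagent indicates viable cell number; lower signal means cytotoxicity. Cells received compound 16 h after seeding and were exposed for 48 h across five concentrations.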

CAOV3 = experiment: as above; settings: Gynecologic cancer cell panel viability, ATPlite luminescence, 48 h; series mostly up to 57.5 µM
How it was run: as §3

CASKI = experiment: as above; settings: Gynecologic cancer cell panel viability, ATPlite luminescence, 48 h; series mostly up to 57.5 µM
How it was run: as §3

MKL-2 = experiment: qHTS assay to identify novel small-molecules to repurpose for Merkel cell carcinoma treatment (AID 1296009); settings: MCC and control cell lines, CellTiter-Glo viability, 72 h; series mostly up to 46 µM; note: nearly all actives have a fitted effect of over 60% in size; note: potency is the fitted concentration of half-maximal effect
How it was run: as §2

NIH3T3 [4] = experiment: as above; settings: MCC and control cell lines, CellTiter-Glo viability, 72 h; series mostly up to 44.8 µM
How it was run: as §2

WaGa = experiment: as above; settings: MCC and control cell lines, CellTiter-Glo viability, 72 h; series mostly up to 46 µM
How it was run: as §2
% is set by controls: 0 for no effect and ±100 for the full control effect.

O=C(O)CCNc1cc(N2CCc3ccccc3CC2)nc(-c2ccccn2)n1
inactive: max response (CRL-7250) -1.59% and -1.08% and -1.74% | max response (HEK293) 1.95% and -5.12% | outcome (HEK293) | max response (HaCat [1]) -11.8% | outcome (HaCat [1]) | max response (KB-3-1) -6.65% and -1.07% | outcome (KB-3-1) | max response (NIH3T3 [2]) -1.17% and -17.2% and -11.6% | outcome (HACAT [3]) | outcome (HEK293T) | Potency (MCC-13) | Potency (MCC-26) | Potency (MKL-1) | Potency (C33A) | Potency (CAOV3) | Potency (CASKI)
active: Potency (UISO) 14.8 µM

CCN1CCN(c2ccc(Nc3cc(N(C)C(=O)Nc4c(Cl)c(OC)cc(OC)c4Cl)ncn3)cc2)CC1
inactive: max response (HaCat [1]) 4.46% | max response (KB-3-1) 8.02% | outcome (NIH3T3 [2]) | Potency (MCC-13) | Potency (MCC-26) | Potency (MKL-1) | Potency (MKL-2) | Potency (NIH3T3 [4]) | Potency (WaGa) | Potency (C33A) | Potency (CAOV3) | Potency (CASKI)
active: Potency (CRL-7250) 7.31 µM | Potency (HEK293) 16.4 µM | Potency (HaCat [1]) 8.2 µM | Potency (KB-3-1) 23.1 µM

CCn1c(-c2nonc2N)nc2cncc(CNC3CCNCC3)c21
active: Potency (CRL-7250) 7.31 µM | Potency (HEK293) 10.5 µM and 2.31 µM
inactive: max response (HaCat [1]) -17.9% | outcome (HaCat [1]) | max response (KB-3-1) 3.41% and -9.32% | outcome (HACAT [3]) | Potency (MCC-13) | Potency (MCC-26) | Potency (MKL-1) | Potency (UISO) | Potency (CAOV3) | Potency (CASKI)

Cc1ccc2c(c1)c1c(n2CCc2ccc(C)nc2)CCN(C)C1
active: Potency (HEK293) 14.6 µM
inactive: outcome (CRL-7250) | max response (HEK293) -7.19% | max response (HaCat [1]) -15.7% | outcome (HaCat [1]) | max response (KB-3-1) 2.15% | max response (NIH3T3 [2]) 1.43% | outcome (HACAT [3]) | Potency (MCC-13) | Potency (MCC-26) | Potency (MKL-1) | Potency (MKL-2) | Potency (UISO) | Potency (WaGa)

Cc1ccccc1C(C(=O)NC1CCCCC1)N(C(=O)CNc1ccc(C#N)cc1)c1cccc(F)c1 (centres undefined)
inactive: max response (CRL-7250) 4.34% | outcome (CRL-7250) | max response (HEK293) -1.85% | outcome (HEK293) | max response (HaCat [1]) -5.11% | outcome (HaCat [1]) | max response (KB-3-1) 5.31% | outcome (KB-3-1) | max response (NIH3T3 [2]) -3.8% and -0.279% | outcome (HACAT [3]) | outcome (HEK293T) | Potency (MCC-13) | Potency (MCC-26) | Potency (MKL-1) | Potency (MKL-2) | Potency (UISO) | Potency (WaGa) | Potency (C33A) | Potency (CAOV3) | Potency (CASKI)

NC(=O)c1ccc(N(C(N)=O)c2c(F)cccc2F)nc1-c1ccc(F)cc1F
inactive: max response (CRL-7250) -5.46% and 0.374% | max response (HEK293) -4.84% and -3.96% | max response (HaCat [1]) -19.1% and -25.7% | max response (KB-3-1) 7.33% | outcome (KB-3-1) | max response (NIH3T3 [2]) 4.54% | outcome (NIH3T3 [2]) | Potency (MCC-13) | Potency (MCC-26) | Potency (MKL-1) | Potency (MKL-2) | Potency (NIH3T3 [4]) | Potency (UISO) | Potency (WaGa) | Potency (C33A) | Potency (CAOV3) | Potency (CASKI)

CN(C)c1nc(Cc2ccc(NC(=O)c3ccc(C(F)(F)F)cc3)cc2)nc(N(C)C)c1CC(=O)O
inactive: outcome (CRL-7250) | max response (HEK293) 3.18% | outcome (HEK293) | outcome (HaCat [1]) | max response (KB-3-1) 4.62% | outcome (KB-3-1) | max response (NIH3T3 [2]) -4.49% and 4.34% | outcome (HACAT [3]) | outcome (HEK293T) | Potency (MCC-13) | Potency (MCC-26) | Potency (MKL-1) | Potency (MKL-2) | Potency (UISO) | Potency (WaGa) | Potency (C33A) | Potency (CAOV3) | Potency (CASKI)

CC1(C)[C@H]2CC[C@]3(C)[C@@H](C(=O)C=C4[C@@H]5C[C@@](C)(C(=O)O)CC[C@]5(C)CC[C@]43C)[C@@]2(C)CC[C@@H]1O
inactive: outcome (CRL-7250) | max response (HEK293) -1.55% | outcome (HaCat [1]) | max response (KB-3-1) 1.07% | max response (NIH3T3 [2]) -8.32% | outcome (HACAT [3]) | Potency (MCC-13) | Potency (MCC-26) | Potency (MKL-1) | Potency (MKL-2) | Potency (UISO) | Potency (WaGa)

CN1[C@H]2CC[C@H]1CC(OC(=O)c1c[nH]c3ccccc13)C2 (some centres undefined)
inactive: max response (CRL-7250) -1.18% | max response (HEK293) -1.65% | outcome (HaCat [1]) | max response (KB-3-1) 6.19% | outcome (NIH3T3 [2]) | outcome (HACAT [3]) | Potency (MCC-13) | Potency (MCC-26) | Potency (MKL-1) | Potency (MKL-2) | Potency (NIH3T3 [4]) | Potency (UISO) | Potency (WaGa)

CCCCCCCCCCCCCCCC(=O)O[C@H]1[C@@H](O)[C@@H](O)[C@@H]([C@H](NC(=O)[C@@H]2C[C@@H](CCC)CN2C)[C@H](C)Cl)O[C@@H]1SC
inactive: outcome (CRL-7250) | max response (HEK293) -29.9% | outcome (HaCat [1]) | outcome (KB-3-1) | outcome (NIH3T3 [2]) | outcome (HACAT [3]) | Potency (MCC-13) | Potency (MCC-26) | Potency (MKL-1) | Potency (NIH3T3 [4]) | Potency (UISO) | Potency (WaGa)

COc1cc2ncn(-c3cc(OCc4ccccc4S(C)(=O)=O)c(C#N)s3)c2cc1OC
inactive: max response (CRL-7250) 0.002% | max response (HEK293) -13.3% | outcome (HaCat [1]) | max response (KB-3-1) -2.12% | max response (NIH3T3 [2]) -0.819% | outcome (HACAT [3]) | Potency (MCC-13) | Potency (MCC-26) | Potency (MKL-1) | Potency (MKL-2) | Potency (UISO) | Potency (WaGa)

COc1cc([C@H]2Oc3cc([C@H]4Oc5cc(O)cc(O)c5C(=O)[C@H]4O)ccc3O[C@H]2CO)ccc1O
inactive: outcome (CRL-7250) | max response (HEK293) -13.7% | outcome (HaCat [1]) | max response (KB-3-1) -0.459% | max response (NIH3T3 [2]) 0.0248% | outcome (HACAT [3]) | Potency (MCC-13) | Potency (MCC-26) | Potency (MKL-1) | Potency (UISO) | Potency (WaGa)
